# Measurements taken from PubChem BioAssay (NCI).
# About 83,000 compounds went through this panel and 20% of them were active in at least one assay; those are over-represented in the sample as a whole.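 Method: cells in 96-well plates; compound added at one concentration; 48 h incubation; percent growth measured; values under 10 scored active.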 A number with no mark means an inactive call. Calls of active or inactive are those of the source.
# What was measured:
# Experiment in all cases: NCI-60 one-dose screen, 48 h (100 = growth as untreated, 0 = no growth, -100 = all killed)
# HCT-15 colon = conditions: 10 µM unless noted
# HT29 colon = conditions: 10 µM unless noted
# SNB-75 CNS = conditions: 10 µM unless noted
# SNB-19 CNS = conditions: 10 µM unless noted
# U251 CNS = conditions: 10 µM unless noted
# PC-3 prostate = conditions: 10 µM unless noted
# SK-MEL-5 melanoma = conditions: 10 µM unless noted
# UACC-62 melanoma = conditions: 10 µM unless noted
# LOX IMVI melanoma = conditions: 10 µM unless noted
# SK-MEL-28 melanoma = conditions: 10 µM unless noted
# SK-MEL-2 melanoma = conditions: 10 µM unless noted
# EKVX NSCLC = conditions: 10 µM unless noted
# SN12C renal = conditions: 10 µM unless noted
# UO-31 renal = conditions: 10 µM unless noted
# TK-10 renal = conditions: 10 µM unless noted
# ACHN renal = conditions: 10 µM unless noted
# A498 renal = conditions: 10 µM
# HL-60(TB) leukemia = conditions: 10 µM unless noted
# CCRF-CEM leukemia = conditions: 10 µM unless noted
# CAKI-1 renal = conditions: 10 µM unless noted
Compound,growth (HCT-15 colon),growth (HT29 colon),growth (SNB-75 CNS),growth (SNB-19 CNS) [%],growth (U251 CNS),growth (PC-3 prostate),growth (SK-MEL-5 melanoma),growth (UACC-62 melanoma),growth (LOX IMVI melanoma),growth (SK-MEL-28 melanoma) [%],growth (SK-MEL-2 melanoma),growth (EKVX NSCLC) [%],growth (SN12C renal),growth (UO-31 renal),growth (TK-10 renal),growth (ACHN renal),growth (A498 renal),growth (HL-60(TB) leukemia),growth (CCRF-CEM leukemia),growth (CAKI-1 renal) [%]
COC(=O)[C@@H](C)C[C@H](Cc1ccccc1)NC(=O)c1csc([C@@H](C[C@H](C(C)C)N(C)C(=O)[C@H](C)NC(=O)[C@H]2CCCCN2C)OC(C)=O)n1,45.4%,9.42% (active),18.1%,27.7,10.8%,19.6%,19.3%,28.4%,39.8%,58.1,41.9%,53.6,36%,66.4%,61.7%,48.2%,56.4%,-19.6% (active),12.3%,–
Nc1ccc(Cl)cc1,100%,97.5%,88.3%,103,96.9%,86%,99.7%,101%,92.8%,109,95.7%,95.7,95.3%,94.9%,92.3%,108%,103%,95%,98.2%,–
CC(=O)O[C@H](C[C@H](C(C)C)N(C)C(=O)[C@@H](NC(=O)[C@H]1CCCCN1C)C(C)C)c1nc(C(=O)N[C@@H](Cc2ccccc2)C[C@H](C)C(=O)O)c(C)s1,16.5%,3.99% (active),49.6%,38.5,8.94% (active),21.3%,-33.1% (active),48.1%,26.6%,62.7,61.5%,40.9,34.6%,58.9%,36.9%,26.6%,-8.24% (active),-8.97% (active),10.8%,–
N#C[S-].[Au+].c1ccc(CN2[CH-]N(Cc3ccccc3)C(c3ccccc3)=C2c2ccccc2)cc1,13.8%,7.04% (active),43.6%,16.1,5.57% (active),7.2% (active),-36.5% (active),3.87% (active),7.61% (active),20.8,-1.84% (active),12.6,6.67% (active),4.03% (active),17.6%,2.08% (active),-37.3% (active),-44.1% (active),1.1% (active),–
COC(=O)[C@@H](C)C[C@H](Cc1ccc(F)cc1)NC(=O)c1csc([C@@H](C[C@H](C(C)C)N(C)C(=O)[C@@H](NC(=O)[C@H]2CCCCN2C)C2CC2)OC(C)=O)n1,12.4%,0.34% (active),54.3%,36.5,5.77% (active),28.7%,-20.7% (active),43.3%,23.9%,59,24.4%,43.2,31.6%,55.8%,72.4%,34%,9.1% (active),-35.1% (active),12.6%,–
CC(=O)O[C@H](C[C@H](C(C)C)N(C)C(=O)[C@@H](NC(=O)[C@H]1CCCCN1C)C(C)C)c1nc(C(=O)N[C@@H](Cc2ccccc2)C[C@H](C)C(=O)O)c(C(C)C)s1,8.7% (active),2.43% (active),22.6%,27.6,15.4%,29.9%,-43.9% (active),31.1%,10.5%,60.9,23.6%,39.3,16.6%,41.5%,61.6%,27.3%,-8.17% (active),-41.4% (active),3.84% (active),–
COc1ccc(Nc2ccc([N+](=O)[O-])cc2[N+](=O)[O-])cc1CN(CCCl)CCCl,27.7%,13.2%,33.7%,22.3,29.6%,46.8%,57.2%,12.1%,3.66% (active),73.6,42.9%,70.7,21.4%,31.4%,56.7%,15.2%,18.5%,-17.7% (active),2.14% (active),–
N#C[Se]CCN1C(=O)c2ccccc2C1=O,53.2%,13.9%,2.39% (active),38,27.4%,41.8%,1.73% (active),22.7%,5.83% (active),25.9,43.7%,33.8,64.4%,15.9%,15.3%,63.2%,-12.5% (active),–,21.1%,–
CC(=O)O[C@H](C[C@H](C(C)C)N(C)C(=O)[C@@H](NC(=O)[C@H]1CCCN1C)C(C)C)c1nc(C(=O)N[C@@H](Cc2ccccc2)C[C@H](C)C(=O)O)c(C)s1,17.7%,2.64% (active),50.5%,33.2,5.53% (active),19.2%,-19.2% (active),39.3%,27.4%,61.9,36.5%,53.7,29.2%,49.3%,42.4%,26.7%,-2.65% (active),-19.2% (active),8.48% (active),–
CNC(=O)Oc1ccc(C(C)(C)C)cc1OC(=O)NC,90.5%,88.8%,91%,101,92.3%,94%,98.9%,99.6%,92.4%,107,70.7%,82.1,95.2%,94.9%,98.2%,106%,98.8%,85.8%,96.6%,–
CCCCCCCC[n+]1ccc2ccccc2c1,99.7%,42.4%,69.4%,53.8,66%,35%,-19.4% (active),25.5%,63.6%,61.2,24.5%,75.3,48.3%,71%,62.9%,94.8%,93.1%,–,43.3%,–
O=C1CNC(c2ccccc2)c2cc(Cl)ccc2N1 (stereo unspecified),105%,80.4%,85.6%,96.6,105%,99.3%,101%,93.4%,96.3%,116,95.5%,104,97.6%,80.4%,93.2%,109%,97.5%,97.5%,94.2%,–
CCN(CCO)C(Cc1ccccc1)c1ccccc1 (stereo unspecified),94.3%,98.5%,99.8%,119,115%,94.9%,104%,107%,92.6%,101,105%,96.5,102%,94%,101%,108%,96.3%,–,2.74% (active),–
O=[N+]([O-])c1cnc[nH]1,112%,95.1%,93.1%,104,99.6%,96.5%,106%,96.3%,97.8%,114,102%,109,103%,94.8%,111%,–,–,134%,103%,99
COc1ccc(/C=C\c2cc(OC)c(OC)c(OC)c2)cc1OCC(=O)Nc1nc2ccc(C(F)(F)F)cc2s1,15.2%,92.6%,-6.34% (active),33.7,18%,31.5%,16.8%,32.1%,9.35% (active),32.9,-2.78% (active),77.3,45.8%,21%,8.6% (active),–,14.3%,11.8%,25.4%,24.5
